Sampled rows, rich in hits. Any-hit rate of the full collection: about 2.7%.
SKN-1 inh = suppressors of acrylamide-induced Pgst-4::GFP reporter in worms, primary screen, SKN-1 inhibitor project, whole organism, uHTS, GFP/RFP fluorescence ratio, strain VP596; C. elegans VP596 Pgst-4::GFP/RFP ratio, 24 h; inhibition, % at 21.8 µM; actives 0.49% (n = 360,000); AID 624304, 2012;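 active = interference check ratio from 0.5 to 1.5 plus GFP to RFP signal ratio inhibition reaching or exceeding a fixed threshold, cut at about 30% in these data, passing the limit was not always enough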
CFTR F508del cor = F508del CFTR correction, initial screen, CFBE line, single point; CFBE cells, YFP halide quenching; stimulated with forskolin plus potentiator P3; % fluorescence drop versus neutral controls; activity (quench increase), % at 7.58 µM; actives 0.36% (n = 350,000); AID 720511, 2013;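 active = mean added fluorescence quench of at least 8% versus neutral control, with both replicates also reaching 8%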;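 also: cells transiently co-express mutant CFTR-F508del with the halide-sensitive YFP; corrector assay measuring rescue of mutant channel to the surface after 24 h compound exposure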
MPTP inh = mitochondrial permeability transition pore inhibitors, primary screen, biochemical, isolated mouse mitochondria, absorbance | AID 602449, 2012 | Ca2+ swelling absorbance, 30 min | actives 1.4% (n = 360,000) | inhibition, % at 10 µM;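 active = inhibition of 50% or more, scaled per plate between neutral and stimulator controls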
NRP1-CendR mod = modulators of CendR peptide binding to NRP-1, primary screen, biochemical, fluorescence polarization, uHTS; Neuropilin-1 (Homo sapiens), O14786; FAM-RPARPAR peptide binding to NRP-1; inhibition, % at 25 µM; actives 0.85% (n = 360,000); AID 602438, 2012;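 active = inhibition or corrected inhibition above about 18%, plus a signal ratio from 0.5 to 1.5, limit read from the data, passing the limit was not always enough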
Target sequence (O14786 whole entry, looked up): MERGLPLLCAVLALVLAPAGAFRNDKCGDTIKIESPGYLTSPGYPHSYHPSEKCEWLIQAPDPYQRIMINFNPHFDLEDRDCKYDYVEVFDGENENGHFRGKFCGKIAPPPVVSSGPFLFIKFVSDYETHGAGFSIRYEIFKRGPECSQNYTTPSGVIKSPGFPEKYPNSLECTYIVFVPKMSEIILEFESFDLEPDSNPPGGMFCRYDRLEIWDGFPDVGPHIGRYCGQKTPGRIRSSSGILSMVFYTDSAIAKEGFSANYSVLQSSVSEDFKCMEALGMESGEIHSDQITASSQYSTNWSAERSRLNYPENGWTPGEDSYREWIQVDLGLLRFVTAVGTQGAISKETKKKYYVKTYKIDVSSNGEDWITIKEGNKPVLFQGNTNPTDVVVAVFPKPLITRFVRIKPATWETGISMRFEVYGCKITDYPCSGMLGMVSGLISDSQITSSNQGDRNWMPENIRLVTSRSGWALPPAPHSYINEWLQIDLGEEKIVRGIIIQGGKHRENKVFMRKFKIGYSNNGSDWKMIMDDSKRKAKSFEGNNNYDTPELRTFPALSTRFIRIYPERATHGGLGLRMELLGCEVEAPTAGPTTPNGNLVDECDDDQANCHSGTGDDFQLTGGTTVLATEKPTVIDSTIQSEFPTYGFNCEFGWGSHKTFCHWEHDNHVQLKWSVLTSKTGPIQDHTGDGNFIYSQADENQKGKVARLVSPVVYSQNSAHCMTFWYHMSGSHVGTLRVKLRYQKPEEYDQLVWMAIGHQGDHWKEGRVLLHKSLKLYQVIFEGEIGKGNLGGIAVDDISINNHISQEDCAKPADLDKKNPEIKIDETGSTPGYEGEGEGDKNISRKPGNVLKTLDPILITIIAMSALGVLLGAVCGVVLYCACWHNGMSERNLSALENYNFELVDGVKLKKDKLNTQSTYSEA
ATG4B inh = ATG4B protease inhibitors, primary screen, biochemical, fluorescence, uHTS; ATG4B cleavage of LC3-PLA2, NBD-HPC fluorescence, 1 h; inhibition, % at 8.33 µM; actives 0.51% (n = 340,000); AID 504462, 2011; in the data active = inhibition above about 40%
MPTP counter = fluorescence retest of MPTP screen hits in isolated mitochondria, single concentration; shares compounds with MPTP inh; membrane potential, Rhodamine 123 fluorescence; inhibition, % at 10 µM; actives 78% (n = 5,000); in the data active = inhibition above about 22%
MPTP swell DR = mitochondrial permeability transition pore inhibitors, dose response, biochemical, absorbance, uHTS hits | isolated mitochondria swelling | AID 651561, 2012 | shares compounds with MPTP inh | actives 58% (n = 780) | IC50, µM; in the data active = IC50 below about 20 µM
MPTP cs DR = fluorescent counter-screen in isolated mitochondria, dose response, counter-screen for MPTP inhibitor project, biochemical, fluorescence, uHTS hits | IC50, µM | isolated mitochondria counterscreen, fluorescence read-out | shares compounds with MPTP inh | actives 49% (n = 780); in the data active = IC50 below about 80 µM
Of the large screens only hits and unclear results are named; the others gave an inactive call (follow-up assays come after a bar, where shown).

COc1cccc(/C=N/NC(=S)NC2CC3CCC2C3)c1OC (stereo not given)	none
Cc1ccccc1NC(=O)Nc1nnc(Cc2ccc([N+](=O)[O-])cc2)s1	none
Cn1c(=O)c(C(=O)Nc2ncccc2O)c(O)c2ccccc21	MPTP inh 74 (no result: CFTR F508del cor) | MPTP counter inactive | MPTP swell DR inactive | MPTP cs DR inactive
COc1ccc(OCCNC(=O)c2cccc(Oc3ccc(C(F)(F)F)cc3[N+](=O)[O-])c2)cc1	none (no result: CFTR F508del cor)
CCN=C1S/C(=C\c2cc(OCC)c(O)cc2Br)C(=O)N1CC	MPTP inh 67 (no result: CFTR F508del cor) | MPTP counter 71
O=C(CN1c2ccccc2Sc2ccccc21)NNC(=O)Nc1ccc(Cl)c(Cl)c1	MPTP inh 51.9 | MPTP counter 22.4
COc1ccc(NC(=O)Nc2nc3ccccc3s2)cc1	MPTP inh 63.7 | MPTP counter 80.8
O=C1C(C=NCCCN2CCOCC2)=C(O)c2ccccc21	none (no result: CFTR F508del cor)
O=C(O)c1cccc(Nc2nc3ccccc3nc2NS(=O)(=O)c2ccc(F)cc2)c1	none
COc1cccc(C=C2SC(=S)NC2=O)c1	MPTP inh 56 | MPTP counter 79
C[C@H](CO)N1C[C@H](C)[C@H](CN(C)Cc2ccc(-c3ccccc3)cc2)Oc2ccc(NC(=O)Nc3ccc(C(F)(F)F)cc3)cc2CC1=O	none (no result: SKN-1 inh, MPTP inh, NRP1-CendR mod, ATG4B inh)
CN(C)C(=O)C[C@H]1CC[C@@H]2[C@@H](COc3ccc(NC(=O)c4cnccn4)cc3C(=O)N2C)O1	none (no result: SKN-1 inh, MPTP inh, NRP1-CendR mod, ATG4B inh)
CNC[C@H]1Oc2cc(C#Cc3cccc(F)c3)ccc2S(=O)(=O)N([C@H](C)CO)C[C@@H]1C	none (no result: SKN-1 inh, MPTP inh, NRP1-CendR mod, ATG4B inh)
CC(C)CCNC(=S)Nc1ccc(Br)cc1	MPTP inh 100 | MPTP counter 88
COc1cc(/C=C2\SC(=O)N(CCN)C2=O)ccc1OS(=O)(=O)c1cc(C)ccc1C	MPTP inh 82 | MPTP counter inactive | MPTP swell DR 7.5 | MPTP cs DR 29
O=C(NCc1ccccn1)Nc1cc(Cl)cc(Cl)c1	MPTP inh 83 | MPTP counter 100
Cc1c(C)[n+](=O)c(-c2ccc(Br)cc2)c(C)n1[O-]	none
Cn1ncc(Cl)c1C(=O)N1CCN(C(=O)c2ccco2)CC1	MPTP inh 73 | MPTP counter inactive | MPTP swell DR inactive | MPTP cs DR inactive
COc1ccc(NC(=O)COC(=O)CNS(=O)(=O)c2ccccc2)cc1OC	CFTR F508del cor 14, MPTP inh 120 | MPTP counter inactive
CCCC[C@H](CN[C@@H](CNC)[C@H](C)CC)NCCC12CCC(CC1)C2	MPTP inh 100 | MPTP counter inactive | MPTP swell DR 6.1 | MPTP cs DR inactive
CCCNC(=O)Nc1ccc2c(c1)C(=O)N(C)[C@H]1CC[C@@H](CC(=O)NCCCN(C)C)O[C@H]1CO2	none (no result: SKN-1 inh, MPTP inh, NRP1-CendR mod, ATG4B inh)
CO[C@@H]1CN(C)C(=O)c2cc(NC(=O)C3CCC3)ccc2OC[C@H](C)N(CC2CCCCC2)C[C@H]1C	none (no result: SKN-1 inh, MPTP inh, NRP1-CendR mod, ATG4B inh)
COc1ccc(S(=O)(=O)N(C)C[C@@H]2Oc3ccc(NC(=O)C4CC4)cc3CC(=O)N([C@H](C)CO)C[C@@H]2C)cc1	none (no result: SKN-1 inh, MPTP inh, NRP1-CendR mod, ATG4B inh)
N#CCSc1n[nH]c2nc3c(c(=O)n12)C1(CCCCC1)Cc1ccccc1-3	MPTP inh 70 | MPTP counter 64
COc1ccc(CNCC(O)(c2ccc(F)cc2)c2ccc(F)cc2)cc1	MPTP inh 73 | MPTP counter inactive | MPTP swell DR 6.6 | MPTP cs DR 20
O=C(COC(=O)Cc1c(Cl)cccc1Cl)Nc1ccc(OC(F)(F)F)cc1	MPTP inh 65.5 | MPTP counter 73.1
CC(=NNC(=S)Nc1cccc(C)c1)c1ccccn1	MPTP inh 52.0 | MPTP counter 61.9
O=C(C[C@@H]1CC[C@H]2[C@@H](COC[C@H](O)CN2Cc2cc(F)ccc2F)O1)NCc1ccc(F)cc1	none (no result: SKN-1 inh, MPTP inh, NRP1-CendR mod, ATG4B inh)
O=C(CSC1CC(=O)N(CC(c2ccccc2)c2ccccc2)C1=O)Nc1ccc(Cl)cc1 (stereo not given)	MPTP inh 74.6 (no result: CFTR F508del cor) | MPTP counter 79.3
CCOC(=O)c1c(NC(=O)CSc2nnc(C)c(=O)[nH]2)sc(C)c1-c1ccc(C)cc1	MPTP inh 70 | MPTP counter 62
COc1ccc(C(C)=O)cc1CSc1nc2ccccc2c(=O)n1-c1ccccc1	none (no result: CFTR F508del cor)
C[C@@H]1CN([C@H](C)CO)C(=O)c2cc(NC(=O)CCCN(C)C)ccc2O[C@@H]1CN(C)C(=O)Nc1ccc(F)cc1	none (no result: SKN-1 inh, MPTP inh, NRP1-CendR mod, ATG4B inh)
CCCN1[C@@H]2c3ccc(-c4ccc(OC)cc4)c(=O)n3C[C@@H]2[C@@H](CO)[C@@H]1C(=O)NCC	none (no result: SKN-1 inh, MPTP inh, NRP1-CendR mod, ATG4B inh)
COCC(=O)O[C@]1(CCN(C)CCCc2nc3ccccc3[nH]2)CCc2cc(F)ccc2[C@@H]1C(C)C	MPTP inh 92.9 | MPTP counter inactive
CCCn1c(=O)c(C(=O)Nc2ncccc2O)c(O)c2ccccc21	none
Cc1ccc(Cl)cc1NC(=S)NCc1cccn1C	MPTP inh 64 (no result: CFTR F508del cor) | MPTP counter 47
COC(=O)N(C)C[C@H]1OCc2ccccc2-c2c(n(C)c3ccccc23)C(=O)N([C@H](C)CO)C[C@H]1C	none (no result: SKN-1 inh, MPTP inh, NRP1-CendR mod, ATG4B inh)
COc1ccc2nc(NC(=O)Nc3ccccc3)sc2c1	none
FC(F)Oc1ccc(NC(=S)NCc2ccccc2)cc1	MPTP inh 79 (no result: CFTR F508del cor) | MPTP counter 81
Cc1cccc(OCCCCc2c(C)n[nH]c2C)c1C	MPTP inh 53.8 | MPTP counter 82.5
CCCOc1ccc(C(=O)NNC(=S)NC(=O)c2cc(-c3ccc(Cl)cc3)nc3ccccc23)cc1	MPTP inh 93.3 (no result: CFTR F508del cor) | MPTP counter 20.2
CC(=O)c1c(C)[nH]c(C(=O)Nc2ccc(C)c(S(=O)(=O)N(C)C)c2)c1C	none
COc1ccc(-c2[nH]ncc2/C=C(/C#N)C(=O)NC2CCCCC2)cc1	none (no result: CFTR F508del cor)
O=C(c1cc(COc2ccc(F)cc2Cl)on1)N1CCC(OCc2cccnc2)CC1	MPTP inh 67.7 | MPTP counter 22.6
C[C@@H]1CN([C@@H](C)CO)C(=O)c2cccc(NC(=O)c3cnccn3)c2O[C@H]1CN(C)Cc1ccc(Cl)c(Cl)c1	none (no result: SKN-1 inh, MPTP inh, NRP1-CendR mod, ATG4B inh)
Cc1ccc(S(=O)(=O)N/N=C2/CC(c3ccccc3)Oc3ccccc32)cc1[N+](=O)[O-] (stereo not given)	MPTP inh 78 (no result: CFTR F508del cor) | MPTP counter 76
Fc1ccc(NC(=S)Nc2cccnc2)cc1Cl	MPTP inh 101.0 | MPTP counter 91.7
